Screening results deposited in PubChem BioAssay by several laboratories.
Shown are actives, neighbours in structure and some others; about 2.4% of the full set was active somewhere.
Hck Nef HTS – inhibitors of Nef-activated human Hck kinase, primary screen, biochemical, Z-Lyte FRET, 384-well, Hck-YEEI; inhibition, % at 20 µM; Tyrosine-protein kinase HCK (Homo sapiens), P08631; Recombinant Hck-YEEI plus Nef, Z-Lyte FRET kinase assay; actives 0.68% (n = 220,000); AID 463187, 2010;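 active = Hck-Nef kinase inhibition above about 50%, limit read from the data; inactive = inhibition below that limit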;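 note: 0% = DMSO with Hck plus Nef and 100% = Hck alone without Nef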
Target sequence (P08631 whole entry, looked up): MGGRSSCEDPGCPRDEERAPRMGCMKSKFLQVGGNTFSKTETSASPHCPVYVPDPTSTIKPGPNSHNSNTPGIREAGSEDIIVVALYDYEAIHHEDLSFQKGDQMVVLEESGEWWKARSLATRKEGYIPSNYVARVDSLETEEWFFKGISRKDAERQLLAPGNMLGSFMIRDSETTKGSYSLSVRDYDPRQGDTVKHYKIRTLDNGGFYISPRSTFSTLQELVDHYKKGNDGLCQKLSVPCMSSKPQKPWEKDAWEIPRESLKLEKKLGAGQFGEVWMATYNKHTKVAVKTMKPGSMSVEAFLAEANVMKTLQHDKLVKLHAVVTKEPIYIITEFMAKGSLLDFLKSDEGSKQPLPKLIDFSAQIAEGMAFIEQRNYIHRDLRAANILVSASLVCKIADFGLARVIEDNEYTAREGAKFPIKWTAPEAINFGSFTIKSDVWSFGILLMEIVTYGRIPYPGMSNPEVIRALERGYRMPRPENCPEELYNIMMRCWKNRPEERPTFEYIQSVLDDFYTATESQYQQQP
Arbovirus anti – antivirals against arbovirus infection, primary screen, cell-based, full library, 10K replicate subset | arbovirus infection cell-based antiviral screen | inhibition, % at 10 µM | actives 0.37% (n = 200,000) | AID 1251, 2008; in the data active = inhibition above about 30%
p97 inhibitor – inhibitors of human p97 ATPase, primary screen, biochemical. Transitional endoplasmic reticulum ATPase (Homo sapiens), P55072. recombinant p97 ATPase, Kinase-Glo ATP luminescence, 3 h. inhibition, % at 8 µM. actives 0.42% (n = 220,000); in the data active = inhibition above about 15%;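 note: 0% = DMSO vehicle and 100% = wells lacking enzyme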
PGE2 EP2 inh – human EP2 receptor antagonists, primary screen, TR-FRET cAMP, C6 glioma cells. C6 glioma cells expressing human EP2; cells stimulated with saturating PGE2. actives 0.52% (n = 260,000). AID 1422, 2008. Prostaglandin E2 receptor EP2 subtype (Homo sapiens), P43116. inhibition, % at 25 µM;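 active = percent inhibition above 40 after rounding to a whole number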;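 note: rat C6 glioma host cells with rolipram phosphodiesterase inhibitor present; the protocol text gives 20 µM as final concentration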
EP2 mod – EP2 receptor modulators, cAMP readout, primary screen, cell-based, HTRF cAMP, PGE2 stimulation; EP2-expressing cells, cAMP HTRF FRET, PGE2 co-stimulation; induction, % at 25 µM; Prostaglandin E2 receptor EP2 subtype (Homo sapiens), P43116; actives 0.83% (n = 260,000); AID 940, 2007;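 active = compounds whose cAMP rise, as percent of the full-agonist control response, exceeds 60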;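 note: rat C6 glioma line stably carrying human EP2 under a CMV promoter; the protocol text gives 20 µM as final concentration; 100% = response of wells given 1 µM PGE2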
Active calls of the source: *; nt = no result given; ! = not confirmed by another sample.

SMILES | Hck Nef HTS | Arbovirus anti | p97 inhibitor | PGE2 EP2 inh | EP2 mod
CC1CN(c2nc3c(c(=O)[nH]2)CCN(Cc2ccc(Br)o2)C3)CC(C)O1 (stereo unspecified) | nt | nt | nt | nt | -1.6
COC(=O)c1ccccc1NC(=O)c1cc(-c2ccc(O)cc2)on1 | -0.5 | 48.1* | 0.4 | 7.7 | 12.4
O=C1C=CC(=O)N1c1ccc(Sc2ccc([N+](=O)[O-])cc2)cc1 | 50.1* | nt | 8.3 | 14.6 | -46.0
COc1ccc(Sc2nc(-c3ccccc3)ncc2C(=O)O)cc1 | 22.6 | 6.9 | 6.4 | 5.7 | 39.9
COc1cccc(NC(=O)CN2CCC(n3cnc4cccnc43)CC2)c1 | nt | nt | nt | nt | -8.3
COc1ccc(/C=N/N(C(C)=O)c2nc(-c3ccc(C)cc3)cs2)cc1 | 0.0 | 1.4 | 1.2 | 8.5 | 37.0
O=C(COc1ccccc1C(=O)N/N=C\c1ccc(O)c(O)c1)N/N=C/c1ccc(O)c(O)c1 | 19.2 | -8.1 | 18.7* | nt | 5.5
CCOC(=O)CCc1c(C)c2ccc(O)cc2oc1=O | 90.1* | -4.2 | -0.1 | 6.6 | 22.3
CCOCCCn1c(=NC(=O)c2ccco2)c(C(=O)OCC)cc2c(=O)n3cccc(C)c3nc21 | 132.8* | nt | -0.5 | 2.5 | 26.1
COc1ccc(-c2csc(Nc3ccc(S(=O)(=O)Nc4cc(C)on4)cc3)n2)cc1 | 17.6 | 30.1* | -4.7 | 3.8 | -59.9
CCc1ccc2c(c1)-c1c(s[s+]c1SC(C)=O)C(C)(C)N2 | nt | nt | nt | 9.4 | 64.8*
Cc1cc(NC(=O)CCl)n(-c2nc3ccccc3s2)n1 | 58.6* | 11.2 | 9.7 | 2.9 | 1.3
COc1ccc2[nH]c3c(C)c4ccncc4c(C)c3c2c1 | -3.7 | nt | 13.8 | 87.4* | -45.8
Nc1sc2c(c1C(=O)O)CCCC2 | nt | nt | nt | 11.3 | -17.8
c1ccc2c(c1)C(=Nn1cnnc1)c1ccccc1-2 | 7.3 | 5.5 | 2.2 | 28.4 | -10.1
C=CCn1c(=NC(=O)c2ccco2)sc2cc(C(=O)OCC)ccc21 | 12.1 | -3.4 | 2.3 | 40.6* | 33.4
OCCNc1nc(Nc2ccc(F)cc2)nc2ccccc12 | nt | nt | nt | 8.5 | -68.2
Cn1c(=O)oc2cc(S(=O)(=O)NC3CC3c3ccccc3)ccc21 (stereo unspecified) | nt | nt | nt | 9.0 | -69.1
CC1CCCCN1c1nnc(NC(=O)c2cc(-c3ccc(Br)cc3)on2)s1 (stereo unspecified) | 22.4 | 42.4* | -3.4 | 11.8 | 15.6
CCOC(=O)c1cccc(NC(=O)CSc2nnc3c(C)cc4cc5c(cc4n23)OCO5)c1 | nt | nt | nt | 48.1* | 2.8
O=C(NC1CC2CCC1C2)c1ccc(Cl)c(S(=O)(=O)N2CCOCC2)c1 (stereo unspecified) | nt | nt | nt | 12.5 | -12.6
CN(C)CCCn1c(SCC(=O)Nc2cccc(C(F)(F)F)c2)nnc1-c1ccncc1 | nt | nt | nt | 4.9 | 19.2
CCC(C)(C)n1nnnc1C(c1cc2ccc(C)cc2[nH]c1=O)N1CCN(C2CCCCC2)CC1 (stereo unspecified) | nt | nt | nt | 18.0 | -32.5
COc1ccc(NC(=O)c2cc3cccc(OC)c3oc2=Nc2ccc(C(=O)O)cc2)cc1OC | 32.9 | 31.5* | 4.2 | 4.2 | -0.5
CSc1cccc(NC(=O)C2CCCN(S(=O)(=O)c3cnc[nH]3)C2)c1 (stereo unspecified) | 1.8 | 7.9 | 17.0* | 20.0 | 2.3
SMILES | Hck Nef HTS | Arbovirus anti | p97 inhibitor | PGE2 EP2 inh | EP2 mod
Cc1cc(C)c(C(=O)Nc2nnc(C(C)C)s2)c(C)c1 | nt | nt | nt | 7.9 | 2.4
O=S(=O)(NC1CCCCCC1)c1cccc2cccnc12 | -2.4 | -0.5 | -4.2 | 4.5 | -1.3
Cc1cc(N/N=C/c2ccccc2)nc(N2CCOCC2)n1 | 6.7 | nt | 3.2 | 7.8 | -12.6
O=[N+]([O-])c1c(Nc2ccccn2)cc(Cl)c2nonc12 | 12.4 | nt | 13.9 | 56.5* | -88.1
CCn1c(SCC(=O)Nc2ccccc2OC)nnc1-c1cccnc1 | nt | nt | nt | 5.4 | -18.6
COCCNC(=S)N1CCC(NC(=O)c2ccc(OC)cc2)CC1 | nt | nt | nt | 19.6 | -9.3
Cn1cc(-c2ccccc2C(N)=O)c(=O)c2cc(Cl)ccc21 | 15.5 | 3.7 | -3.4 | 1.5 | 3.0
CN1[C@@H](c2ccccc2)CC(=NO)C[C@H]1c1ccccc1 | nt | nt | nt | 41.9* | 39.4
Cc1ccc(C(=O)CSc2nc3cc4c(cc3cc2C)OCO4)cc1 | nt | nt | nt | 6.7 | -23.0
COc1ccc(OC)c(-n2c(=O)c3ccccc3c3ccccc3c2=O)c1 | 1.9 | -0.9 | 4.9 | 3.7 | 26.8
O=C1c2ccccc2-c2cc([N+](=O)[O-])c([N+](=O)[O-])cc21 | nt | nt | nt | 63.9* | -34.8
O=C1/C(=C\c2ccco2)SC(=S)N1Cc1ccccc1 | 0.4 | -1.7 | 1.4 | 18.4 | 41.9
CCCC(=O)Nc1nnc(SCCOC)s1 | nt | nt | nt | 17.0 | 5.4
CCn1c(CNc2ccccc2Cl)nnc1SCC(=O)Nc1cc(Cl)ccc1OC | nt | nt | nt | 8.8 | -17.7
O=C(NNc1c2ccccc2nc2ccccc12)c1ccccc1O | 57.6* | -7.3 | 10.5 | 20.4 | -68.4
CC(C)n1cc(/C=N/NC(=O)COc2cccc3cccnc23)c2ccccc21 | 74.2* | 17.1 | 4.1 | 11.5 | -1.4
Cn1c(N2CCC(C(=O)NC3CCCC3)CC2)nc2ccccc21 | nt | nt | nt | nt | -14.2
Cc1c(C(=O)NC(Cc2ccccc2)c2nc3ccccc3[nH]2)cccc1[N+](=O)[O-] (stereo unspecified) | -3.5 | 33.1* | 3.4 | 14.1 | -23.2
CCOC(=O)c1cc2c(=O)n3ccccc3nc2n(Cc2ccco2)c1=NC(=O)c1ccc(OC)cc1 | 25.2 | -8.9 | 2.9 | 11.8 | 52.5
Oc1c(CN2CCN(c3ccccc3)CC2)cc(Br)c2cccnc12 | 20.3 | nt | 8.1 | 40.9*! | 15.4
COc1ccc(CN(C(=O)c2ccco2)c2ccc(C)c(C)c2)cc1 | 18.0 | -9.6 | 3.6 | 7.0 | 64.8*
CCn1c(N2CCC(C(=O)NC3CCCC3)CC2)nc2ccccc21 | nt | nt | nt | nt | 62.8*
Cc1cc(-c2[nH]nc3c2C(c2ccc(C(F)(F)F)cc2)C(C#N)=C(N)O3)c(C)s1 (stereo unspecified) | nt | nt | nt | 11.8 | 60.8*
O=C(CSc1nc(C2CCCCC2)nc2ccccc12)Nc1ccc2c(c1)OCO2 | nt | nt | nt | 12.2 | 2.0
COC(=O)c1ccccc1NC(=O)N1CCCC1 | 10.6 | -9.8 | 2.8 | 8.5 | 26.3
Cc1[nH][nH]c(=O)c1C(c1ccc(-c2ccc(C(=O)OC(C)C)cc2)o1)c1c(C)[nH][nH]c1=O | nt | nt | nt | 8.3 | -84.8
CCN1/C(=C/c2ccc3cccc(C)c3[n+]2CC)Sc2ccccc21 | 0.9 | -37.1 | 1.9 | 62.5*! | -69.3
COC(=O)c1ccccc1NC(=O)CN1CCC(NC(=O)c2ccc(C)cc2)CC1 | -3.2 | 55.5* | -5.4 | 5.3 | -34.7
CCOC(=O)c1c(-c2ccc(C)cc2)csc1NC(=O)c1cccc(N2C(=O)CCC2=O)c1 | 1.8 | -10.4 | 2.6 | 6.7 | 59.6
Cc1cccc(Sc2nc(-c3ccccc3)ncc2C(=O)O)c1 | 17.4 | 32.4* | -1.2 | 0.1 | 26.8
